According to the supplement of paper PMC11732987, “Enantioselective OTUD7B fragment discovery through chemoproteomics screening and high-throughput optimisation” (Communications Chemistry, 2025):

Key:
Assay in all cases: log2 ratio of Biotin-Ahx-Ub-VS probe labelling (fragment/DMSO); higher = less target engagement (more negative = stronger competition), active = hit call of the paper (q ≤ 0.05, log2 ratio ≤ -1)
Conditions in all cases: compound concentration: 200 uM; treatment time: 3 h
[1] = target: T1, USP42 (UniProt Q9H9J4)
T1 sequence (whole entry): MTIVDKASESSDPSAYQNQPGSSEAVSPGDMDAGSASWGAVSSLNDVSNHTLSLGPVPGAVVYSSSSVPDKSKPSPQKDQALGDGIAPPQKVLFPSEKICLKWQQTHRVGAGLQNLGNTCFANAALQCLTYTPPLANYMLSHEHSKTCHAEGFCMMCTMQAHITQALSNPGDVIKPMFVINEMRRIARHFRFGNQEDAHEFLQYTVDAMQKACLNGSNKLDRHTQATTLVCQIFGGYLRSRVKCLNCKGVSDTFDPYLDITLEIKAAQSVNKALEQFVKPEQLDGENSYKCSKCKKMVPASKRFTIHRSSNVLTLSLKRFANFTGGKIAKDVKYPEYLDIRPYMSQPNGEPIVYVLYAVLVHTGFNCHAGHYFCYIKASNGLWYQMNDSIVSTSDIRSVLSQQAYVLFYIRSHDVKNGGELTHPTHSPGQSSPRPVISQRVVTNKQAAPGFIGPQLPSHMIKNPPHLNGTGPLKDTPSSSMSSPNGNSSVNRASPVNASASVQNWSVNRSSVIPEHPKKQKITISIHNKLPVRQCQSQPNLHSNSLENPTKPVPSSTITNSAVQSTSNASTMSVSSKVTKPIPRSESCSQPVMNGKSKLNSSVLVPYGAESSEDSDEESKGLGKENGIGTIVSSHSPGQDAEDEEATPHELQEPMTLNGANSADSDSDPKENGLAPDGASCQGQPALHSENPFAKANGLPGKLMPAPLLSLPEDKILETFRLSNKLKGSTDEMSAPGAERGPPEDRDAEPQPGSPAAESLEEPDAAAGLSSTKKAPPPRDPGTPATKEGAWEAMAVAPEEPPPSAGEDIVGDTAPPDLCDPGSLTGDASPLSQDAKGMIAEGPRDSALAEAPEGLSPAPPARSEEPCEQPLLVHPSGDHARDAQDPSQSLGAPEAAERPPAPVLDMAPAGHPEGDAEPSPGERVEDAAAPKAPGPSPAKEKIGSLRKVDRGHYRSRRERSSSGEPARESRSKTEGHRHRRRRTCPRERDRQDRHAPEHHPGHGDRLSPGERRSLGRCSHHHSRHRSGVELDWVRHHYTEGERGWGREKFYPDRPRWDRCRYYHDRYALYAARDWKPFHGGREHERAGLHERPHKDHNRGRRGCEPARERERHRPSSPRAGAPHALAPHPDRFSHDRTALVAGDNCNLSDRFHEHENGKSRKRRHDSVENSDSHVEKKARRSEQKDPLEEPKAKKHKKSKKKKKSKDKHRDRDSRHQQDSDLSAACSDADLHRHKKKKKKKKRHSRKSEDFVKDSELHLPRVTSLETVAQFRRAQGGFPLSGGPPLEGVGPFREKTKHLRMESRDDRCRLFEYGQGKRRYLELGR
Method in brief: (§1)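 HEK293T lysate (495 µg per sample, in Tris/CHAPS/IGEPAL buffer with protease inhibitors) was treated in triplicate with fragment at 200 µM or with DMSO for 3 h. It was then treated with Biotin-Ahx-Ub-VS (0.5 µM final) for 1 h. Labelled DUBs were NeutrAvidin-enriched, digested with LysC and trypsin, and run by diaPASEF LC-MS/MS. Spectronaut label-free quantities were global-median-normalised. Values are average log2 ratios fragment/DMSO by unpaired t-test, using proteins with ≥2 unique peptides.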

[2] = target: USP46 (UniProt P62068)
Method in brief: as §1

[3] = target: T2, USP47 (UniProt Q96K76)
T2 sequence (whole entry): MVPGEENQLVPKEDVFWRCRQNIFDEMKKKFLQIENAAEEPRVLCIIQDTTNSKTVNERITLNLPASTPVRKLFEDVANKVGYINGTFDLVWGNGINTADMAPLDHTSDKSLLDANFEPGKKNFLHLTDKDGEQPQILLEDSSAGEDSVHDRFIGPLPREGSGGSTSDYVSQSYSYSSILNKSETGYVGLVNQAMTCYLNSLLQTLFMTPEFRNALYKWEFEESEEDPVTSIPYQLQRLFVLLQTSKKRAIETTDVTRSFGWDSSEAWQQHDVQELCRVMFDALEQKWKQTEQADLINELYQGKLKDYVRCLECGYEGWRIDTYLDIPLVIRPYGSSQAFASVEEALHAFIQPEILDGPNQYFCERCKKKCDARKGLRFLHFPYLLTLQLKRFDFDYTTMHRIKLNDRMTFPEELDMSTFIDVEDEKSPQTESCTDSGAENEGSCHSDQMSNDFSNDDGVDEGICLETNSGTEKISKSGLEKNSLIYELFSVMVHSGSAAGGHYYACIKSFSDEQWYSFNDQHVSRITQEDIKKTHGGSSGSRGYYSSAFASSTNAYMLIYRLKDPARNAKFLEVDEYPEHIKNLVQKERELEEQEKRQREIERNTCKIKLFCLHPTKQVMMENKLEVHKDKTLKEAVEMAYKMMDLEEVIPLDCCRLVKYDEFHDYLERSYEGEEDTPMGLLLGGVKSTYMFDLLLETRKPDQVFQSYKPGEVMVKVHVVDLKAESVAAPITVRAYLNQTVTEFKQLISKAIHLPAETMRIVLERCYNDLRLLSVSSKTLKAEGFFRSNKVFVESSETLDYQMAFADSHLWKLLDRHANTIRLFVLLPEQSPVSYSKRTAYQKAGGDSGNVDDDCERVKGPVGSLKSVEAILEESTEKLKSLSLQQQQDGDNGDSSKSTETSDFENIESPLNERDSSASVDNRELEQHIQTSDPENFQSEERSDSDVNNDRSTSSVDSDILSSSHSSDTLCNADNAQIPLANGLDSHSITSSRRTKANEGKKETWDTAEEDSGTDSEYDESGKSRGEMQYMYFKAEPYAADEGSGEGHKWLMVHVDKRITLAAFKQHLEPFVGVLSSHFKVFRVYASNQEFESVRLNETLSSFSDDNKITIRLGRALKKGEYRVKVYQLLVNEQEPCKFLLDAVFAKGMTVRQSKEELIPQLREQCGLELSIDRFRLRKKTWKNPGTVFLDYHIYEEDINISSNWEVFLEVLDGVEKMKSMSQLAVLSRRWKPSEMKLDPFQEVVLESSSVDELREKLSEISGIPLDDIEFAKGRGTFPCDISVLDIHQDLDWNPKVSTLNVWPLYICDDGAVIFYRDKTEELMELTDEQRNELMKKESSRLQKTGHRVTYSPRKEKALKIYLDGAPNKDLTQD
Method in brief: as §1

[4] = target: T3, USP48 (UniProt Q86UV5)
T3 sequence (whole entry): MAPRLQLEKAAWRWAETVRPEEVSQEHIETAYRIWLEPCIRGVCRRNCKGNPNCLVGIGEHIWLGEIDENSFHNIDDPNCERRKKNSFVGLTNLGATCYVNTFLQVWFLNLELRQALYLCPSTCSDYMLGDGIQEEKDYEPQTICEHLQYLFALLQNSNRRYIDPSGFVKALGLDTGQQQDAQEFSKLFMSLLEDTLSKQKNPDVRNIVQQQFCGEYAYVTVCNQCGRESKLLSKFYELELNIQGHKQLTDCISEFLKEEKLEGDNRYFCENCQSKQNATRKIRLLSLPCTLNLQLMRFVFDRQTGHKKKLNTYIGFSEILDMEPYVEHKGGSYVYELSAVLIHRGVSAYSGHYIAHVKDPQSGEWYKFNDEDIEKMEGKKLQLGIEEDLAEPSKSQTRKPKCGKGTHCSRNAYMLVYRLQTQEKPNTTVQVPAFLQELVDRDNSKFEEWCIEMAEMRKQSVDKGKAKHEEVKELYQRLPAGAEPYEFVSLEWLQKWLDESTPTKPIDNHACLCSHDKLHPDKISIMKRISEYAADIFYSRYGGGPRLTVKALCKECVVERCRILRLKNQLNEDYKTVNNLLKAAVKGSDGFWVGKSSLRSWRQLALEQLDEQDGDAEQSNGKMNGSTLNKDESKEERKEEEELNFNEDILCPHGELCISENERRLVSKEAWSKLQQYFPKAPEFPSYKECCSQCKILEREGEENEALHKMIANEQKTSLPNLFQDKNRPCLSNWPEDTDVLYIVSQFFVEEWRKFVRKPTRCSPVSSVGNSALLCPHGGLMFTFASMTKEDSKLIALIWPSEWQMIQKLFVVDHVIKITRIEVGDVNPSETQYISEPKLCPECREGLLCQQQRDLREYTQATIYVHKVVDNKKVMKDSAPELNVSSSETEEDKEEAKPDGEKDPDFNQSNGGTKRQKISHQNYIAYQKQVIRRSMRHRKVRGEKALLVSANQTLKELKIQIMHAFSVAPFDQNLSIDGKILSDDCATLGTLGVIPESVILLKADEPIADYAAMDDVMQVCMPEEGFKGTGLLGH
Method in brief: as §1

[5] = target: T4, USP5 (UniProt P45974)
T4 sequence (whole entry): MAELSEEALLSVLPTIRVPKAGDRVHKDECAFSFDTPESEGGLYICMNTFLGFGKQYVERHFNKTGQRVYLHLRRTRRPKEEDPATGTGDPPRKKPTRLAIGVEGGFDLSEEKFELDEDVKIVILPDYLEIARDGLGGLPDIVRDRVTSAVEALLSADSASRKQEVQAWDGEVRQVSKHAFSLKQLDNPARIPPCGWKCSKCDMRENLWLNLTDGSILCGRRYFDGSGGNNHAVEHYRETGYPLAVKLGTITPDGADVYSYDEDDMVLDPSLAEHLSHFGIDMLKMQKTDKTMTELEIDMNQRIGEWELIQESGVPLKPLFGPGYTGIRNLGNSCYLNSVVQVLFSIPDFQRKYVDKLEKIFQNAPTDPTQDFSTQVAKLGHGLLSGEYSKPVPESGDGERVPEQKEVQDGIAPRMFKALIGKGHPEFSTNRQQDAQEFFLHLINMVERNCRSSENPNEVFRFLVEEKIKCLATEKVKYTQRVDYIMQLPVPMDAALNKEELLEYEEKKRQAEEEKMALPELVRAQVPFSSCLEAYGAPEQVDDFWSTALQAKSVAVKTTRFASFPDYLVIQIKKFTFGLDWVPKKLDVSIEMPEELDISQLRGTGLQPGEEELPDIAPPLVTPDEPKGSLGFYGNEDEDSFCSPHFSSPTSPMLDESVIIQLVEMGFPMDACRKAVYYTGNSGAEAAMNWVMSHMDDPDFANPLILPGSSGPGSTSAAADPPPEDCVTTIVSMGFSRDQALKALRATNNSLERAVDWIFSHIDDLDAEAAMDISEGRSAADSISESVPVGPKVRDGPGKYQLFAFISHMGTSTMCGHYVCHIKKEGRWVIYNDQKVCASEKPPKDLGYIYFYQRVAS
Method in brief: as §1

[6] = target: USP54 (UniProt Q70EL1)
Method in brief: as §1

[7] = target: USP7 (UniProt Q93009)
Method in brief: as §1

[8] = target: T5, USP8 (UniProt P40818)
T5 sequence (whole entry): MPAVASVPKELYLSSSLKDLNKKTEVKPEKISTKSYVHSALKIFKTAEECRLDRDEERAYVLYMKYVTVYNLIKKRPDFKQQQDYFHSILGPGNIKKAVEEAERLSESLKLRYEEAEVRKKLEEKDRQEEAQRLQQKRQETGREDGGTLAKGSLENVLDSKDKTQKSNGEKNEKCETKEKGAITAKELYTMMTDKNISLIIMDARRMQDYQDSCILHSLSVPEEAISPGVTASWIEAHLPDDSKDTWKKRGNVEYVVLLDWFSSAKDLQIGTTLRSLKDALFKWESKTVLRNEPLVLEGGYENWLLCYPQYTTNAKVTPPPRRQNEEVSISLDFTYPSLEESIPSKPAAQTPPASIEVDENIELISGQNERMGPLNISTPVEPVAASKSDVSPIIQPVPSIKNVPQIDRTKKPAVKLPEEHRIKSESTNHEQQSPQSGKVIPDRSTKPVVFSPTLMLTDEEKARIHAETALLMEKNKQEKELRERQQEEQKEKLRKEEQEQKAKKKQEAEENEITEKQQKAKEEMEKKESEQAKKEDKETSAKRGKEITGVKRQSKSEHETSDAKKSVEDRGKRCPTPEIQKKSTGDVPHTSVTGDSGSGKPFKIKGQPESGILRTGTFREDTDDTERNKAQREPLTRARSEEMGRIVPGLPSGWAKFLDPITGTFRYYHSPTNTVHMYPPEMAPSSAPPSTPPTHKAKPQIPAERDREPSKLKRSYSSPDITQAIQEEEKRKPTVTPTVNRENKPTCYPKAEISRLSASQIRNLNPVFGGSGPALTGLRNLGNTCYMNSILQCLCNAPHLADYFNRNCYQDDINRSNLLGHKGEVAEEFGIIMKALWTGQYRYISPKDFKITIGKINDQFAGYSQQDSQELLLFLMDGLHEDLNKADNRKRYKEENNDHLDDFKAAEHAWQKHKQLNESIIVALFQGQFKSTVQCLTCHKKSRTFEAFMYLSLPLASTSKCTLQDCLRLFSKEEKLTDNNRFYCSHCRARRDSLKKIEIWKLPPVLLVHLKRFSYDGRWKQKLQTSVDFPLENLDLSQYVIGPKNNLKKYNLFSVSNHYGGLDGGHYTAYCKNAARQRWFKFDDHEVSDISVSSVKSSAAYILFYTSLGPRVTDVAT
Method in brief: as §1

[9] = target: USP9X (UniProt Q93008)
Method in brief: as §1

[10] = target: UniProt O00487
Method in brief: as §1

Measured: log2 ratio of Biotin-Ahx-Ub-VS probe labelling

USP9X, sequence (Q93008 whole entry): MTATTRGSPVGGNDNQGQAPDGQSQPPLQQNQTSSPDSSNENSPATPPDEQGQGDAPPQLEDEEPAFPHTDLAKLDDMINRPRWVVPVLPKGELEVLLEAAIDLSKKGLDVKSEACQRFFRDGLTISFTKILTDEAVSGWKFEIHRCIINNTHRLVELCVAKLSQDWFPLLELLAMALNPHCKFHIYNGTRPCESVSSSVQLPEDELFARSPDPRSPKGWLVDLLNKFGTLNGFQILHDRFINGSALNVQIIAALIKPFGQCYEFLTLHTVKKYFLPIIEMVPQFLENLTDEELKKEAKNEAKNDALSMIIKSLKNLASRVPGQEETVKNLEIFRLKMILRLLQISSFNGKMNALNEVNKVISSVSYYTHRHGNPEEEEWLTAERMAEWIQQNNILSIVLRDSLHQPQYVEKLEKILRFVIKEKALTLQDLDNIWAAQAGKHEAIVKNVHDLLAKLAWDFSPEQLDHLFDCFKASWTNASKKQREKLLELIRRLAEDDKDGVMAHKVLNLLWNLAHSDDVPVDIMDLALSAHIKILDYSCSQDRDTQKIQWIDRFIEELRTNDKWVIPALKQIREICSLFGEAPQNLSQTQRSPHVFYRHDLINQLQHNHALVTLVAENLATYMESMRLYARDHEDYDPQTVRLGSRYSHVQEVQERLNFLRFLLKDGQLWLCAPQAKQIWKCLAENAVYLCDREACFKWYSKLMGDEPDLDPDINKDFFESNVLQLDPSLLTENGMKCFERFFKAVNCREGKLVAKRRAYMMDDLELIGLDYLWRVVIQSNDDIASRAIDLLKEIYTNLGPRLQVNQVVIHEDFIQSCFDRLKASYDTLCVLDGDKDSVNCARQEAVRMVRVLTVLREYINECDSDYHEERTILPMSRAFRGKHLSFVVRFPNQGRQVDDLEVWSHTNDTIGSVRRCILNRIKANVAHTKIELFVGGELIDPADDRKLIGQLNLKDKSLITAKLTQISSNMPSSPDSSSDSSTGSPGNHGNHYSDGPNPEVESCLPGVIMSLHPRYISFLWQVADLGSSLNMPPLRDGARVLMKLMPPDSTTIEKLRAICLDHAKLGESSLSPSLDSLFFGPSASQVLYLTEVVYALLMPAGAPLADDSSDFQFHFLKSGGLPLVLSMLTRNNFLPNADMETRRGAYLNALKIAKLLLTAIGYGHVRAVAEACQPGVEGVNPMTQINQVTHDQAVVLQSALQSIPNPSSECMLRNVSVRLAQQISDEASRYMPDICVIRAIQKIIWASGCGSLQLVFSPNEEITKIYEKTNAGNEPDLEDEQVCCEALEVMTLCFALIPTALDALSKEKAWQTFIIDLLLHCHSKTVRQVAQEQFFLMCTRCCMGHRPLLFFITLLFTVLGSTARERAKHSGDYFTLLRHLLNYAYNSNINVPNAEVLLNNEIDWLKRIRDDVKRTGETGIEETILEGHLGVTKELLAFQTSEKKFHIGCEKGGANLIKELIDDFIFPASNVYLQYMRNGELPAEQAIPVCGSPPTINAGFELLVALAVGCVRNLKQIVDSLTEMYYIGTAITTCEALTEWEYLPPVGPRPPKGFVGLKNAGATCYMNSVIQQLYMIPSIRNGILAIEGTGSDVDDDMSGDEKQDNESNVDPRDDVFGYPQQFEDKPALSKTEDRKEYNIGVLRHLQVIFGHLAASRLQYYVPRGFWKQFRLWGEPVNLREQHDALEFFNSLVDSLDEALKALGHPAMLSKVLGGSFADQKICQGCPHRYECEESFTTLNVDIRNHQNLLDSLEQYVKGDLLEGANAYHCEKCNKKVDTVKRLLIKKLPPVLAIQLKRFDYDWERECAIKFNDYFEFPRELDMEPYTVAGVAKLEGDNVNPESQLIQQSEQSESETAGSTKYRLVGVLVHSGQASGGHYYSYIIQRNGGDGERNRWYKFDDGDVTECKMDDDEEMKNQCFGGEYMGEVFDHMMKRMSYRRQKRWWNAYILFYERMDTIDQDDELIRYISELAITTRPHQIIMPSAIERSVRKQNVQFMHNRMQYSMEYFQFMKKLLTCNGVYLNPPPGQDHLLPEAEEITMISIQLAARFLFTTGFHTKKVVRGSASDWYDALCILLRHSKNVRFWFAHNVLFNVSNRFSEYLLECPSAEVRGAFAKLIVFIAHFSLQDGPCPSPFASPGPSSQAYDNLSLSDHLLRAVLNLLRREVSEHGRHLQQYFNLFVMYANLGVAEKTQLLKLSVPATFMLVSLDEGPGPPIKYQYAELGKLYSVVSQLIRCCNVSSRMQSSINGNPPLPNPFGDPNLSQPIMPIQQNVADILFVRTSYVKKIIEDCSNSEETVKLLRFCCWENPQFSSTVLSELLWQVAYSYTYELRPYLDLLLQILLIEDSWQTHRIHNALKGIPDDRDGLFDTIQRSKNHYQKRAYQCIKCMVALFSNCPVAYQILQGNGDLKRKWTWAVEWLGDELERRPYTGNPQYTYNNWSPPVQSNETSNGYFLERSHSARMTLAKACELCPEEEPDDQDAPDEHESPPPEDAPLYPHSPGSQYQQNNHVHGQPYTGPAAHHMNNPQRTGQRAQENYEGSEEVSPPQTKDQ
UniProt O00487, sequence (O00487 whole entry): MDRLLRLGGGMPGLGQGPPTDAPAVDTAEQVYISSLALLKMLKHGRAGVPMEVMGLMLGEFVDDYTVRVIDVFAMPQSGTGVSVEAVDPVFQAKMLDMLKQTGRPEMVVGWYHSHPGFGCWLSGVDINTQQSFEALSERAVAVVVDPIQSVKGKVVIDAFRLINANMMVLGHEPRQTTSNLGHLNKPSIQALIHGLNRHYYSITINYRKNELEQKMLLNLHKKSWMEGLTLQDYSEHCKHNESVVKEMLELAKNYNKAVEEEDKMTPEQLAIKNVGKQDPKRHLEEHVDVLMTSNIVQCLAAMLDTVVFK
USP54, sequence (Q70EL1 whole entry): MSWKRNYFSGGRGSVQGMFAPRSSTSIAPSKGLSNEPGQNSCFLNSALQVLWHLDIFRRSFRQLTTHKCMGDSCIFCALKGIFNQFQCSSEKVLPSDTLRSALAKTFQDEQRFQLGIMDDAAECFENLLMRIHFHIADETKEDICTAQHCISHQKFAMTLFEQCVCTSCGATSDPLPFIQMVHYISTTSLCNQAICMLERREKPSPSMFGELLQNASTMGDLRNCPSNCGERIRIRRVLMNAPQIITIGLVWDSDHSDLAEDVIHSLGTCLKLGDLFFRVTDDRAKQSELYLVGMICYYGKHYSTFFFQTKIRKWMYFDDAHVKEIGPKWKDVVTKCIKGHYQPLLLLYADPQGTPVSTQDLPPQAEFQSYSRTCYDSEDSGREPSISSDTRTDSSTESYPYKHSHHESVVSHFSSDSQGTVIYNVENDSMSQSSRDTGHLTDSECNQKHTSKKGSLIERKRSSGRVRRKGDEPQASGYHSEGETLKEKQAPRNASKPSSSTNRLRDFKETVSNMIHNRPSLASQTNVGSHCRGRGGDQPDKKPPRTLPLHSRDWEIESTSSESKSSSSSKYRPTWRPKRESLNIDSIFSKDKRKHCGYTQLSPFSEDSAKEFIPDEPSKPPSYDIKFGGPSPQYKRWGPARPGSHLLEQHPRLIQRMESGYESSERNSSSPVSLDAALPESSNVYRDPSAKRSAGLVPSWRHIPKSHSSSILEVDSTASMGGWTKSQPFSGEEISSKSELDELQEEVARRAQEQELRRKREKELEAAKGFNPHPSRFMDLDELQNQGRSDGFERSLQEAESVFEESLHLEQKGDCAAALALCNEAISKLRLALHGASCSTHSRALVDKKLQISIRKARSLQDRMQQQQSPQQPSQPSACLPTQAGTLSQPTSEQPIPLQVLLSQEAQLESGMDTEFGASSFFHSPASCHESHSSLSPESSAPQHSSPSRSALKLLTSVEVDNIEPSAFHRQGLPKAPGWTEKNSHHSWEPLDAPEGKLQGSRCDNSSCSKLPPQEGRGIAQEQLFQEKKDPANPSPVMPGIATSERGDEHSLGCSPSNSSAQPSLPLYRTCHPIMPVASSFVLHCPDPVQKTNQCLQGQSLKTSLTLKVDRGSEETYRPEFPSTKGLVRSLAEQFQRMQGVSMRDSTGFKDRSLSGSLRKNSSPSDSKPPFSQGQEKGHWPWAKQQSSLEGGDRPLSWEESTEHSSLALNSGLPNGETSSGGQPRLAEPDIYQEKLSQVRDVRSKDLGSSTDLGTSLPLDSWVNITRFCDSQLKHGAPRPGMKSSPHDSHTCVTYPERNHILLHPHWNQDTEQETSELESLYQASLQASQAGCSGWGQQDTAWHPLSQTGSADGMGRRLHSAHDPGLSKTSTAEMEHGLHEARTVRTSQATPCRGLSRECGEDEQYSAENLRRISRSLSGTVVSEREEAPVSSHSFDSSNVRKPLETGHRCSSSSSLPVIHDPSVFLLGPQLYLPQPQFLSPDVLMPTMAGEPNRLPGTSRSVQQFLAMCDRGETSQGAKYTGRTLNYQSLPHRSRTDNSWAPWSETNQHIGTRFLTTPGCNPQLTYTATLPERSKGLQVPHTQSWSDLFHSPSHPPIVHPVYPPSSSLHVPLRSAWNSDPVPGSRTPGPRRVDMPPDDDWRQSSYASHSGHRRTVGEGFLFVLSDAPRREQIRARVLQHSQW
USP46, sequence (P62068 whole entry): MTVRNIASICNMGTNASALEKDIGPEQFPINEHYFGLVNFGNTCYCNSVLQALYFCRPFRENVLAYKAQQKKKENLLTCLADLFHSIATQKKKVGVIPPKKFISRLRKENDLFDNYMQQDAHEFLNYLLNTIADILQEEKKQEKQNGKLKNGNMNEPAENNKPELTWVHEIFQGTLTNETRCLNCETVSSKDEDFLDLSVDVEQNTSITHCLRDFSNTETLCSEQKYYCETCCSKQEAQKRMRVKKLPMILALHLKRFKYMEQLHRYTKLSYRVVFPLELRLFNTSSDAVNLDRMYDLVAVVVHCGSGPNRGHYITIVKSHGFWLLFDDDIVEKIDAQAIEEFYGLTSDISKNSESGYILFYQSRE

Cc1nnc(C(NC(=O)CCl)c2ccccc2)n1C (stereo not given)
inactive: [1] 0.478 | [2] 0.418 | [3] 0.26 | [4] 0.313 | [5] 0.627 | [6] 0.407 | [7] 0.438 | [8] 0.467 | [9] 0.432 | [10] 0.442
